# Measured values published in the supplement of paper PMC6555819.
# Tested on: VDR:RXRa (NR concentration 270 nM, RXRa partner concentration 90 nM)
# Test: PBM binding z-score (relative to random genomic background probes); higher = stronger binding; sequences stand for … in GC…GCGATTGACAGCGTAGAATGAAGG
# Protocol: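 Protein-binding microarray (Agilent 4x180K custom design, double-stranded 60-nt probes: 5' GC cap, 34-nt variable region, 24-nt constant primer region; full probe sequence given). Purified or IVT nuclear receptor:RXRα heterodimers (3:1 NR:RXRα, mostly 270:90 nM) or homodimers were incubated for 1 h in PBS with 2% milk and no ligand, then detected with Alexa488 antibodies. Fluorescence from o1-orientation probes (~5 replicates averaged) was converted to z-scores against 500 random hg19 background probes. Variable regions are seed direct-repeat (DR0–DR5) sites, all their single-nucleotide variants and half-site ablations.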
row,Sequence,PBM binding z-score
1,ACTATTAGTTGAGACGAGGGCCACCGATAGGTTG,-0.293
2,CGTCCAAGGTCAGCAGGACAGTGAAAGCGACGTG,2.42
3,TGGAGTAGGTTAGTCGGGGCATTCAGCCAACATA,2.43
4,CAAACTAGGTCAAGGTCAAAGCCGGTTTGTGCCA,4.95
5,TCTCGGAGGACACGAAGGTCAGAGCGTTCCAGAG,2.42
6,CCTACTGGGCCATAGGTCATTGATTCCAATGCTC,2.17
7,CAGCCTAGGTCAGGGCCAGTAGAGGAGGAACGTT,-0.0759
8,ACTATTAGTTGCCTTAGGGCAACCGATACGACGC,-0.026
9,TCGAGTAGGTTAGTCGGGGCATCCAGCCAACATA,1.5
10,ACAGACAGGTGATGAAGGTATCTCAGGCTATCAT,-0.0743
11,AGAATGAGGTTATACGTAAATCAGGGAAGAAAGT,1.21
12,CTCGAAAGGTCGGTTGAGGTGAGTATACGGATAA,2.14
13,ATCTCTAGGTAACCAAGTTCAGTGATTGCCGAAC,4.17
14,TGAATGAGGTTAAAGATCAGGAAACGTGGCGTCG,1.95
15,CCTACTGTGCCAAAAAGGTCATTGATGCCGATAA,4.92
16,CAAACTAGGTCAAAGGTTAAAGTCGAGCCAACCA,4.87
17,CAAACTAGGTCACCGGAAGGTCACAGTCCGCATG,5.64
18,CCTAGTAGTTGACCATAAGGGCAACCGAAGCTCG,0.633
19,TTACCAAGGTGAGCTGAGGACGTTGATCCAACTC,0.98
20,CCTTACGGGCCAAGGTTATAGCACGGGTGGTACG,-0.139

row,Sequence,PBM binding z-score
1,ATATTTAGGTTAAGGGTCATTCAGGTTGGTTCGC,5.46
2,GCAGACAGGTGAATCGCAGGTAACTCAGGGTGGC,-0.428
3,ACAGACAGGTGAGTGAAGGTAACCCAGCTGGACG,-0.336
4,CCTACTGGGCCAAAAAGGTCCTTGATGCCGATAA,-0.189
5,TCTAGTAGGTTAGTCGGGGCATTCAGCCAACATA,2.68
6,GCATATAGGAAATACAAGGTGAAAGTCCGATTGT,-0.189
7,CCGACTGGGGCAAAGATTACCATACTCAGTACGA,-0.618
8,GCGACTGGGGCATCAGCAGGTTGCCATAACTTAA,-0.532
9,CCTAGCAGGCCAGGGTCACGCAAGCATTTCGCTT,3.95
10,CAAACTAGGTCACCAGAAGGTCAAAGTCCGCATG,5.66
11,CGTCAAAGTTCAACGAAGGTAACGTAAAGCACGC,4.39
12,CCGAGTAGGTTATGGGGTATTCAGGCAACGGTGA,0.559
13,TCATATAGGCAATACAGGTGAAAGTCGGCATCTA,0.582
14,AATACAGGGTCAATAGGCCAGAGTAGGTACGAAT,3.64
15,TAGCCTAGGTCATTCAGGGGCCGGTATAGAAAGC,2.63
16,CCTTACGGGTCACGAGGTGATAGCACGACGAGCG,4.18
17,ATCTCTATGTAAAAGTTCAGTGAATCCCGAGGAT,1.2
18,CCCAGTTGGTCAAGGTCACACACGCTATAGGTAC,4.58
19,CCTACAGGGCCAAAAAGGTCATTGATGCCGATAA,5.62
20,AAGACAGGGTCATCGTAGGCCAGAGTACGCACAG,5.14
